Inconclusive results are not listed. Active and inactive are the calls of the source. The call rests on the fitted dose curve; in most records, active means well fitted cell-killing curve with a large enough effect; inconclusive means small, poorly fitted or top-dose-only effect, or effect the other way; inactive means no such curve, though single readings can be large or run the other way.
Test: qHTS of pediatric cancer cell lines to identify multiple opportunities for drug repurposing: Confirmatory screen for LAN-5 cells (AID 1347113); further: nearly all actives have a fitted effect of over 65% in size
Settings: LAN-5 neuroblastoma cell viability; series mostly up to 45.9 µM; activity change, negative = cytotoxicity: at the top concentration
Source text: Drug repurposing or repositioning has been offered as a strategy for drug development in oncology programs. This approach has special potential for childhood cancers and other rare or orphan diseases, where the expected return on new drug development has been a disincentive to pharmaceuticals.
In this project we exploit the poly-pharmacology of drugs to discover new indications via phenotypic screening of a panel of 19 well-characterized cell lines derived from solid tumors seen in children and adolescents. The goal is to identify approved drugs with previously unrecognized anticancer properties that has the potential to reveal new mechanisms and biological processes involved in carcinogenesis or drug resistance. We employed a titration-based paradigm (quantitative high-throughput screening or qHTS), where all compounds were tested at multiple concentrations for their effect on cell viability. Concentration-response curves (CRCs) were derived directly from the primary screen, and both potency and efficacy values were used to identify compounds with robust bioactivity profiles. We screened the NIH Chemical Genomics Center (NCGC) Pharmaceutical Collection (NPC) and Mechanism Interrogation Plate (MIPE) small molecule collections of approved and investigational compounds against these cell lines; and measured metabolically active cells after 48 hours of compound treatment as a proxy for cell viability.
Assay Submitter: Nathalia J. Martinez, National Center for Advancing Translational Sciences, National Institutes of Health, Rockville, MD, USA; email: natalia.martinez@nih.gov
[1] Shen, M et al. Quantitative high-throughput phenotypic screening of pediatric cancer cell lines identifies multiple opportunities for drug repurposing. Oncotarget 2017 Dec 19;9(4):4758-4772. PMID 29435139.
The cells were obtained from University of North Carolina (UNC), Pediatric Preclinical Testing Program (PPT), and Coriell Institute (CI).
qHTS cell viability assay:
Cells were assayed in growth media at a density of 500-1,000 cells/well. Five microliters of cells were dispensed into 1,536-well, white, solid-bottom, TC-treated plates (Greiner Bio One) using a multidrop dispenser and incubated at 37 degrees C, 5% CO2, under a humidified atmosphere for 5 hours. Twenty-three nanoliters of compounds and controls (neutral control DMSO or positive control bortezomib at final concentration of 2.3 µM) were subsequently transferred by Kalypsys pintool. For primary screens, the MIPE collection was tested at 11-point dilutions (final concentrations range from 0.78 nM to 46 µM) and the NPC collection at 8-point dilutions (final concentrations range from 0.59 nM to 46 µM). Compounds tested in follow-up screens were assayed at 11-point dilutions. Cells were incubated for 48 hours, followed by addition of 3 µL of CellTiter-Glo (Promega). After a 15 min incubation at room temperature, samples were analyzed for luminescence intensity using a ViewLux High-throughput CCD imager equipped with clear filters.
In the case of CCCC(=O)O[C@]1(C(=O)CCl)[C@@H](C)C[C@H]2[C@@H]3CCC4=CC(=O)C=C[C@]4(C)[C@@]3(F)C(=O)C[C@@]21C, the “activity change, negative = cytotoxicity” value is reported as -5.52% (inactive).
In the case of Cc1cc(OCCOCC[N+](C)(C)Cc2ccccc2)ccc1C(C)(C)CC(C)(C)C, the Potency is reported as 9.27 µM (active).
For N=C(N)c1ccc(OCCCOc2ccc(C(=N)N)cc2)cc1, the “outcome” value was “inactive”.
With C[C@H]1C[C@H]2[C@@H]3CCC4=CC(=O)C=C[C@]4(C)[C@H]3C(=O)C[C@]2(C)[C@@]1(O)C(=O)CO the Potency was 2.93 µM (active).
For C[C@]12CCC(=O)C=C1CC[C@@H]1[C@@H]2[C@@H](O)C[C@@]2(C)[C@H]1CC[C@]2(O)C(=O)COC(=O)CCC(=O)O, the “outcome” value was “inactive”.
With CCC1=C[C@@H]2CN(C1)Cc1c([nH]c3ccccc13)[C@@](C(=O)OC)(c1cc3c(cc1OC)N(C)[C@H]1[C@@](O)(C(=O)OC)[C@H](OC(C)=O)[C@]4(CC)C=CCN5CC[C@]31[C@@H]54)C2 the Potency was 0.329 µM (active).
In the case of CCOC(=O)O[C@]1(C(=O)OCCl)CC[C@H]2[C@@H]3CCC4=CC(=O)C=C[C@]4(C)[C@H]3[C@@H](O)C[C@@]21C, the “outcome” value is reported as “inactive”.
With CC[C@@]1(O)C(=O)OCc2c1cc1n(c2=O)Cc2c-1nc1ccccc1c2/C=N/OC(C)(C)C the Potency was 0.0147 µM (active).
For CO[C@@H]1[C@@H](OC)[C@H](C)[C@@](O)(CC(=O)O)O[C@H]1[C@H](C)[C@H]1O[C@@]2(CC[C@@](C)([C@H]3CC[C@@](C)([C@@H]4O[C@@H]([C@H]5O[C@](C)(O)[C@H](C)C[C@@H]5C)C[C@@H]4OC4C[C@H](OC)[C@@H](OC)[C@H](C)O4)O3)O2)C[C@H](O)[C@H]1C (some centres undefined), the Potency was 0.522 µM (active).
In the case of COc1c(C)c2c(c(O)c1C/C=C(\C)CCC(=O)OCCN1CCOCC1)C(=O)OC2, the Potency is reported as 1.65 µM (active).
For Nc1c2ccccc2nc2ccccc12, the Potency was 3.69 µM (active).
In the case of O=[N+]([O-])c1ccc(O)c2ncccc12, the Potency is reported as 9.27 µM (active).
With CC(=O)OCC(=O)[C@@]1(O)CCC2C3CCC4=CC(=O)CC[C@]4(C)C3[C@@H](O)C[C@@]21C (some centres undefined) the “activity change, negative = cytotoxicity” value was 3.26% (inactive).
In the case of CC(=O)[C@@]1(O)CC[C@H]2[C@@H]3C[C@H](C)C4=CC(=O)CC[C@]4(C)[C@H]3CC[C@@]21C, the “activity change, negative = cytotoxicity” value is reported as -6.48% (inactive).
With COc1cc(/C=C/C(N)=O)cc(OC)c1OC the “activity change, negative = cytotoxicity” value was -5.15% (inactive).
In the case of CC(=O)O[C@@H]1C(=O)O[C@@H]2[C@H]1OC(=O)[C@@H]2OC(C)=O, the “activity change, negative = cytotoxicity” value is reported as 7.26% (inactive).
For CN(C)CCN(Cc1ccsc1)c1ccccn1, the “activity change, negative = cytotoxicity” value was -9.1% (inactive).
In the case of CCCC(=O)O[C@]1(C(=O)COC(=O)CC)CC[C@H]2[C@@H]3CCC4=CC(=O)CC[C@]4(C)[C@H]3[C@@H](O)C[C@@]21C, the “activity change, negative = cytotoxicity” value is reported as 38.4% (inactive).
For CCCCC(=O)OCC(=O)[C@H]1[C@H](C)C[C@H]2[C@@H]3C[C@H](F)C4=CC(=O)C=C[C@]4(C)[C@@]3(F)[C@@H](O)C[C@@]21C, the Potency was 23.3 µM (active).
In the case of Cc1nc(N)nc(N)c1-c1ccc(Cl)c(Cl)c1, the “activity change, negative = cytotoxicity” value is reported as -6.63% (inactive).
In the case of CCC1(c2cnc[nH]2)Cc2ccccc2C1, the “activity change, negative = cytotoxicity” value is reported as 27.9% (inactive).
With CC(=O)OCC(=O)[C@@]1(O)[C@H](OC(C)=O)C[C@H]2[C@@H]3CCC4=CC(=O)C=C[C@]4(C)[C@@]3(F)[C@@H](O)C[C@@]21C the “activity change, negative = cytotoxicity” value was 28.1% (inactive).
In the case of O=c1[nH]sc2cc(Cl)ccc12, the Potency is reported as 10.4 µM (active).
With Nc1ccc2cc3ccc(N)cc3nc2c1 the Potency was 8.27 µM (active).
On the % scale 0 is the no-effect control and ±100 the full control effect; potency means the concentration at half of the fitted maximal effect.
